Test results reported in paper PMC5540273 (PLoS ONE, 2017).

Columns and labels:
Details in all cases: concentration: 1 μM, replicates: in singlicate; n = 1
FLT3-autoinhibited = tested on: FLT3-autoinhibited
FLT3 = tested on: FLT3
FLT4 = tested on: FLT4
FRK = tested on: FRK
FYN = tested on: FYN
GAK = tested on: GAK
GCN2(Kin.Dom.2,S808G) = tested on: T1, GCN2(Kin.Dom.2,S808G)
T1 construct: gene EIF2AK4

GRK1 = tested on: GRK1
GRK2 = tested on: T2, GRK2
T2 construct: gene ADRBK1

GRK3 = tested on: T3, GRK3
T3 construct: gene ADRBK2

GRK4 = tested on: GRK4
GRK7 = tested on: GRK7
GSK3A = tested on: GSK3A
GSK3B = tested on: GSK3B
HASPIN = tested on: T4, HASPIN
T4 construct: gene GSG2

HCK = tested on: HCK
HIPK1 = tested on: HIPK1
HIPK2 = tested on: HIPK2
HIPK3 = tested on: HIPK3
HIPK4 = tested on: HIPK4
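Note: KINOMEscan kinase panel screen.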

| Structure (SMILES) | %Inh (FLT3-autoinhibited) | %Inh (FLT3) | %Inh (FLT4) | %Inh (FRK) | %Inh (FYN) | %Inh (GAK) | %Inh (GCN2(Kin.Dom.2,S808G)) | %Inh (GRK1) | %Inh (GRK2) | %Inh (GRK3) | %Inh (GRK4) | %Inh (GRK7) | %Inh (GSK3A) | %Inh (GSK3B) | %Inh (HASPIN) | %Inh (HCK) | %Inh (HIPK1) | %Inh (HIPK2) | %Inh (HIPK3) | %Inh (HIPK4) |
| --- | --- | --- | --- | --- | --- | --- | --- | --- | --- | --- | --- | --- | --- | --- | --- | --- | --- | --- | --- | --- |
| O=C(Nc1cccc(-c2nn3ncccc3c2-c2ccnc(Nc3cccc(C(F)(F)F)c3)n2)c1)c1c(F)cccc1F [GSK299495] | 0% | 41% | 40% | 88% | 62% | 1% | 8% | 6% | 0% | 33% | 2% | 0% | 0% | 18% | 2% | 98.1% | 0% | 0% | 1% | 0% |
| COc1cc2c(cc1OCCN1CCN(C)CC1)ncc1c3ccc(C#N)cc3[nH]c21 | 97.4% | 98.6% | 0% | 2% | 25% | 99.6% | 90.8% | 32% | 0% | 0% | 0% | 0% | 0% | 0% | 76% | 0% | 97.6% | 100% | 96% | 55% |
| c1ccc(-c2cc(-c3c[nH]nc3-c3ccccn3)ccn2)cc1 [GW576604] | 0% | 0% | 0% | 0% | 20% | 78% | 1% | 0% | 0% | 17% | 0% | 0% | 11% | 0% | 16% | 0% | 0% | 0% | 15% | 6% |
| NCC(NC(=O)c1cc(-c2cn[nH]c2)c(-c2ccnc3[nH]ccc23)s1)c1ccccc1.O=C(O)C(F)(F)F.O=C(O)C(F)(F)F (centres unmarked) [GSK1325775] | 21% | 69% | 14% | 0% | 25% | 91.9% | 99.1% | 35% | 70% | 76% | 64% | 51% | 38% | 48% | 84% | 0% | 88% | 96.7% | 98.4% | 94.8% |
| Cc1cn2c(=O)cc(N3CCOCC3)nc2n1Cc1cccc(Cl)c1Cl [GSK2334006] | 10% | 13% | 39% | 28% | 23% | 35% | 12% | 2% | 3% | 0% | 0% | 0% | 11% | 13% | 11% | 16% | 0% | 0% | 18% | 6% |
| NS(=O)(=O)CCc1cccc(Nc2nccc(-c3c(-c4cccc(NC(=O)c5c(F)cccc5F)c4)nn4ccccc34)n2)c1 [GSK336735] | 11% | 98.9% | 99.2% | 97.2% | 96.7% | 28% | 87% | 0% | 0% | 89% | 43% | 12% | 20% | 6% | 0% | 98.9% | 0% | 0% | 8% | 25% |
| COc1cc2ncn(-c3cc(OCc4sccc4Cl)c(C(N)=O)s3)c2cc1OC [GSK448459] | 0% | 31% | 67% | 10% | 15% | 86% | 7% | 0% | 0% | 33% | 30% | 0% | 0% | 6% | 5% | 0% | 44% | 28% | 23% | 69% |
| Cc1nnc(-c2ccc3ncc(-c4ccc(S(C)=O)cc4)n3c2)o1 (centres unmarked) | 20% | 4% | 6% | 29% | 10% | 9% | 0% | 9% | 43% | 0% | 0% | 16% | 1% | 1% | 30% | 0% | 21% | 40% | 16% | 5% |
| Cc1ccc(NC(=O)c2ccnc(N3CCN(C)CC3)c2)cc1-c1ccc(C(=O)NCC2CC2)cc1 [GW775604] | 0% | 0% | 0% | 0% | 0% | 0% | 0% | 0% | 0% | 33% | 15% | 0% | 0% | 0% | 0% | 9% | 0% | 0% | 0% | 0% |
| CN1c2ccc(CNc3ccc(F)cc3)cc2-c2c(cnn2C)S1(=O)=O | 0% | 36% | 0% | 1% | 4% | 0% | 15% | 10% | 0% | 0% | 0% | 0% | 22% | 0% | 33% | 4% | 35% | 0% | 0% | 0% |
